# Inconclusive results are not listed. The source made the active and inactive calls. Calls follow the shape of the dose curve; as a rule, active = well fitted inhibition curve with a large enough effect; inconclusive = small, poorly fitted or top-dose-only effect; inactive = no such curve, though single readings can be large or run the other way. Non-standard residues stand in square brackets, D forms with d. Residues, ends and D or L forms follow the SMILES beside them. *: point of attachment. Nva = CCC[C@H](N)C(=O)O; Cbz = O=C(OCc1ccccc1)*
# Assay: NS1 protein of Zika virus - qHTS assay to identify small molecule inhibitors in human HEK 293 cells (AID 1347053); also: nearly all actives have a fitted effect of over 55% in size;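 as to activity change, negative = inhibition: plate controls were infected untreated cells for no effect and uninfected cells for full effect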
# Details: HEK293 ZIKV MR766 infection, NS1 TR-FRET, 24 h; series mostly up to 46.1 µM; activity change, negative = inhibition: at the top concentration
# Source text: National Center for Advancing Translational Sciences [NCATS]
# Johns Hopkins University School of Medicine
# The non-structural 1 (NS1) protein of zika virus is known to associate with the viral replication complex. This cell-based TR-FRET ZIKV NS-1 assay measures the increased NS-1 protein in human HEK 293 cells after a 24-hour Zika virus infection by a TR-FRET assay readout. A decrease in the Time-resolved fluorescence energy transfer (TR-FRET) signal in this assay by small molecule treatment indicates an inhibitory effect of the small molecule on the expression of Zika virus NS1 correlating with Zika virus replication.
# HEK 293 cells were cultured in EMEM (ATCC, Cat. # 30-2003) medium with 10% fetal bovine serum (GE healthcare Life Sciences, Cat. # SH30071.03), and 1% Pen/Strep (Gibco, Cat. # 15140-122). Cells were seeded in the assay plate and incubated at 37 C with 5% CO2 for 20 hours. Compounds were added to cells and incubated for one hour before addition of ZIKV MR766 strain solution to cells (MOI = 0.5). After an incubation at 37 C for 24 hours, the reagent mixture of TR-FRET ZIKV NS1 assay using two anti-ZIKV NS1 antibodies was added to assay plates. The TR-FRET signals in assay plates were measured using an Envision plate reader (PerkinElmer). Data were normalized by using the cell-containing wells without ZIKV as a negative control (0% NS-1) and wells containing ZIKV infected cells as a positive control (100% NS-1 level).
# Potency is read from the fitted curve at half-maximal effect.
SMILES,"activity change, negative = inhibition",Potency
C=CCNc1c(O)cc2c(O)c1C[C@@H](C)C[C@H](OC)[C@@H](O)[C@@H](C)C=C(C)[C@H](OC(N)=O)[C@@H](OC)C=CC=C(C)C(=O)N2,4.53% (inactive),
CCOc1cc2c(c(F)c1OCC)C(=N)N(CC(=O)c1cc(N3CCOCC3)c(OC)c(C(C)(C)C)c1)C2,1.03% (inactive),
O=c1[nH]c(=O)n([C@H]2C[C@@H](O)[C@@H](CO)O2)cc1C=CBr,-1.82% (inactive),
c1coc(CNc2ncnc3nc[nH]c23)c1,4.43% (inactive),
Cc1ccccc1C(=O)Nc1ccc(C(=O)N2CCCC(O)c3cc(Cl)ccc32)c(C)c1 (stereo not given),-8.58% (inactive),
CN[C@H]1[C@@H](O)[C@@H]2O[C@@H]3O[C@H](C)CC(=O)[C@]3(O)O[C@@H]2[C@@H](NC)[C@H]1O,-0.874% (inactive),
CC(C)C[C@H](NC(=O)[C@@H](NC(=O)c1cccc(-c2ccccc2)n1)[C@@H](C)O)B(O)O,,132 nM (active)
CC(=O)O[C@H]1C[C@@H]2CC[C@H]3[C@H]4C[C@H]([N+]5(C)CCCCC5)[C@@H](OC(C)=O)[C@@]4(C)CC[C@@H]3[C@@]2(C)C[C@H]1N1CCCCC1,15.3% (inactive),
N#CC(=Cc1ccc(O)c(O)c1)C(=O)NCc1ccccc1,-9.22% (inactive),
CC(C)C[C@@H](C=O)NC(=O)[C@H](CC(C)C)NC(=O)[C@H](CC(C)C)NC(=O)OCc1ccccc1 (Cbz-Leu-Leu-Leu-aldehyde),,1660 nM (active)
CCNC(=O)Nc1ccc(-c2nc3c(c(N4CCOC[C@H]4C)n2)CCN(C2COC2)C3)cc1,3.75% (inactive),
C#CCC(Cc1cnc2nc(N)nc(N)c2n1)c1ccc(C(=O)N[C@@H](CCC(=O)O)C(=O)O)cc1 (stereo not given in full),,132 nM (active)
CC(C)c1cc(C(C)C)c(CC(=O)NS(=O)(=O)Oc2c(C(C)C)cccc2C(C)C)c(C(C)C)c1,4.64% (inactive),
O=C(Nc1ccc(Oc2ccnc3[nH]ccc23)c(F)c1)c1cccn(-c2ccc(F)cc2)c1=O,4.75% (inactive),
CC(=O)O[C@H]1C[C@@H]2CC[C@H]3[C@H]4C[C@H]([N+]5(C)CCCCC5)[C@@H](OC(C)=O)[C@@]4(C)CC[C@@H]3[C@@]2(C)C[C@H]1[N+]1(C)CCCCC1,14.6% (inactive),
Cc1ncc(-c2ccnc(Nc3ccc(S(C)(=O)=O)cc3)n2)n1C(C)C,,4690 nM (active)
COC(=O)[C@@H]1[C@H]2C[C@@H]3c4[nH]c5ccccc5c4CCN3C[C@@H]2CC[C@@H]1O,13.3% (inactive),
O=C(CN1C(=O)C2(CCCC2)NC[C@H]1c1cc(F)cc(F)c1)Nc1ccc2c(c1)C[C@@]1(C2)C(=O)Nc2ncccc21,14.9% (inactive),
Nc1ccn(C2CO[C@H](CO)O2)c(=O)n1 (stereo not given in full),-1.22% (inactive),
CC(C(C)N1CC(=O)NC(=O)C1)N1CC(=O)NC(=O)C1 (stereo not given),4.09% (inactive),

SMILES,"activity change, negative = inhibition",Potency
CCC[C@@H](C=O)NC(=O)[C@H](CC(C)C)NC(=O)[C@H](CC(C)C)NC(=O)OCc1ccccc1 (Cbz-Leu-Leu-[Nva]-aldehyde),,3320 nM (active)
Cc1cncc2cccc(S(=O)(=O)N3CCCN(C(=O)CN)C[C@@H]3C)c12,8.68% (inactive),
COc1cc(OC)c(C=CS(=O)(=O)Cc2ccc(OC)c(NCC(=O)O)c2)c(OC)c1,,469 nM (active)
CC(=O)NCC(=O)N1[C@H]2CC[C@H]1c1cc(Nc3ncc(C(F)(F)F)c(NC4CCC4)n3)ccc12,,13200 nM (active)
C[C@H](O)[C@@H]1C(=O)N2C(C(=O)O)=C(S[C@@H]3CN[C@H](CNS(N)(=O)=O)C3)[C@@H](C)[C@@H]12,0.154% (inactive),
Oc1ccc(-c2ccc(-c3cc(Nc4cccc(CNC5CC5)c4)n[nH]3)cc2)c(O)c1,,1180 nM (active)
C=C1CCC2[C@](C)(CO)C(O)CC[C@]2(C)C1CC=C1C(=O)OCC1O (stereo not given in full),6.47% [at 92.8 µM] (inactive),
CCOC(=O)N1CCN([N+]([O-])=NOc2ccc([N+](=O)[O-])cc2[N+](=O)[O-])CC1,0.137% (inactive),
C[N+](C)([O-])CCNc1ccc(NCC[N+](C)(C)[O-])c2c1C(=O)c1c(O)ccc(O)c1C2=O,0.59% (inactive),
C=C[C@@H]1CN2CCC1C[C@H]2[C@H](O)c1ccnc2ccc(OC)cc12 (stereo not given in full),4.92% (inactive),
Cc1[nH]c(C=C2C(=O)Nc3ccccc32)c(C)c1CCC(=O)O,37.4% (inactive),
C[C@@H](Oc1ccc2[nH]nc(C=Cc3cnn(CCO)c3)c2c1)c1c(Cl)cncc1Cl,-5.37% (inactive),
CN(C)CCN1C(=O)c2cccc3cc(N)cc(c23)C1=O,31.1% (inactive),
O=c1ccn([C@@H]2O[C@H](CO)[C@H](O)[C@@H]2F)c(=O)[nH]1,2.17% (inactive),
O=C(O)[C@H](CC(=O)N1C[C@@H]2CCCC[C@H]2C1)Cc1ccccc1,-0.347% (inactive),
CC(C)[C@H](CO)Nc1nc(Nc2cccc(Cl)c2)c2ncn(C(C)C)c2n1,,23500 nM (active)
C[C@@H](Cc1cc2c(c(C(N)=O)c1)N(CCCO)CC2)NCCOc1ccccc1OCC(F)(F)F,-2.9% (inactive),
CC(=O)[C@]1(O)Cc2c(O)c3c(c(O)c2[C@@H](O[C@H]2C[C@H](N)[C@@H](O)[C@H](C)O2)C1)C(=O)c1ccccc1C3=O,,1050 nM (active)
N#CC(=C(N)Sc1ccc(N)cc1)c1ccccc1C(F)(F)F,7.54% (inactive),
Cn1cnc(=N)c2[nH]cnc21,5.19% (inactive),

# Reference: PubChem BioAssay (NCATS)
